Screens: PubChem, National Center for Advancing Translational Sciences (NCATS)
Rows were chosen to be rich in hits. Some 21% of all compounds tested hit in one or more screens of this group.
Cycloheximide cs – Cycloheximide Counterscreen for Small Molecule Inhibitors of Shiga Toxin; cell reporter, cycloheximide protein synthesis inhibition counterscreen; max response, %; hit rate 12% among 300,000; AID 2314, 2010; in the data active means max response mostly above about 13%, no sharp cut-off; inactive means mostly below about 14%; further: read at 38.3 µM for the half of the compounds with a filed dose
Pf growth 48h – Primary qHTS for delayed death inhibitors of the malarial parasite plastid, 48 hour incubation. P. falciparum luciferase growth in erythrocytes, 48 h. Potency, µM (titrated, usually from 28.7 µM), most hits filed as inhibitors. hit rate 5.9% among 310,000
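Firefly luciferase activity from engineered P. falciparum reports growth; inhibitors lower the luminescent signal. Cultures contained 2% hematocrit erythrocytes at 0.1% final parasitemia.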
Shiga toxin inh – A qHTS for Small Molecule Inhibitors of Shiga Toxin | inhibition, % at 38.7 µM | Vero cells, Shiga toxin protein synthesis inhibition reporter | hit rate 9.2% among 290,000 | AID 2315, 2010; in the data active means inhibition mostly above about 28%, no sharp cut-off; inactive means mostly below about 43%
Pf growth 96h – Primary qHTS for delayed death inhibitors of the malarial parasite plastid, 96 hour incubation; hit rate 6.9% among 320,000; Potency, µM (highest dose often 28.7 µM), actives largely listed as inhibitors; P. falciparum luciferase reporter growth, 96 h
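P. falciparum expressing integrated firefly luciferase grown in erythrocytes (2% hematocrit, 0.05% parasitemia final) with compounds for 96 hours at 37 C, 5% CO2. Growth inhibition read as loss of luminescence after adding luciferase detection reagent.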
Hits are given with their value; . = inactive; ? = inconclusive; / = no result shown; + = active, no number. Unless noted, the call rests on the fitted dose curve; in most records, active means well fitted inhibition curve with a large enough effect; inconclusive means small, poorly fitted or top-dose-only effect, or another doubt; inactive means no such curve, though single readings can be large or run the other way.

SMILES	Cycloheximide cs	Pf growth 48h	Shiga toxin inh	Pf growth 96h
CCn1cc(CNC(=O)c2ccc3nc(Cc4ccccc4F)oc3c2)cn1	32	.	.	.
CC/C=C/C(=O)N1CC2(CC(c3cccc(NC(=O)COc4ccc(Cl)cc4)c3)=NO2)C[C@H]1C(N)=O (stereo not given in full)	.	10µM	.	4.7µM
O=C(O)CCCC(=O)Nc1nc(-c2ccccc2)cs1	.	.	.	.
CCOc1cc(NC(=O)c2ccco2)c(OCC)cc1NC(=O)Cc1cccc(OC)c1	.	4.7µM	.	.
COc1ccc(NC(=O)NCc2ccc3c(c2)OCO3)cc1OC	.	.	.	?
Cc1ccc(C(=O)N(CC(=O)NC2CCCC2)Cc2cccs2)s1	.	.	.	1.5µM
Fc1ccc(NC(=S)N2CCCC(c3ccccc3)=N2)cc1	.	?	.	.
Nc1[nH]nc2nc(-c3ccccc3)[nH]c(=O)c12	.	.	.	.
CN1CCN(c2ncnc3c2[nH]c2ccc(F)cc23)CC1	.	2.9µM	.	?
COc1ccc2occ(C(C)=O)c2c1	.	/	.	?
COc1ccc(N(C(=O)c2cnccn2)C(C(=O)NC2CCCCC2)c2ccc(O)cc2)cc1 (stereo not given)	.	.	.	?
COc1cccc(CN2CCN(Cc3ccc(C)o3)CC2CCO)c1 (stereo not given)	.	.	.	13µM
CCOC(=O)c1c(-c2ccccc2)csc1NC(=O)CSc1ccccc1	.	?	.	.
Cc1ccc(CNC(=S)Nc2ccc(NS(=O)(=O)c3ccc(C)cc3)cc2)cc1	.	.	.	10µM
Cc1nn(CC(=O)NCc2cc3ccccc3[nH]2)c(C)c1[N+](=O)[O-]	.	.	.	.
Cc1cccc(C(=O)NC2CCN(S(=O)(=O)c3ccc(F)cc3)CC2)c1	.	?	.	?
O=C(Nc1ccnn1C1CCN(Cc2cccc(OCCO)c2)CC1)C1CCOC1 (stereo not given)	.	.	.	5.2µM
CC(C)(C)OC(=O)CC[C@@H](C(=O)NCCCCCCCCCCC(=O)N1CCN(C(=O)OC(C)(C)C)CC1)n1cc(CCCCCNC(=O)OC(C)(C)C)nn1	/	0.37µM	/	0.33µM
COC(=O)N1C(=O)[C@@](CC(C)C)(c2ccccc2)N1C(=O)OC	16	.	.	.
CC1Cc2cc(-c3csc(NC(=O)Cc4cccs4)n3)ccc2N1S(C)(=O)=O (stereo not given)	.	13µM	.	?
Cc1ccc(C(=O)Nc2cccc(-c3ccc(N4CCOCC4)nn3)c2)cc1	/	?	/	.
O=C(CCc1ccccc1)NCCc1ccc(F)cc1	27.2	.	.	.
CC(O)C(NS(=O)(=O)c1ccc(Cl)cc1)C(=O)OCC(=O)N1CCN(c2ccccc2)CC1 (stereo not given)	.	.	.	?
O=C(Nc1ccccc1Cl)C1CCCN(S(=O)(=O)c2ccc(-n3cnnn3)cc2)C1 (stereo not given)	.	.	.	.
O=Cc1cn(-c2ccccc2)nc1-c1ccc2c(c1)OCCO2	57	.	99	?
SMILES	Cycloheximide cs	Pf growth 48h	Shiga toxin inh	Pf growth 96h
CC(=O)N1CCN(c2ccc(NC(=S)NC(=O)c3ccccc3)cc2)CC1	.	.	.	?
O=C(Nn1cnc2ccccc2c1=O)c1cccc(Cl)c1	43.6	.	.	.
Cc1ccc(C)c(SCC(=O)Nc2cccnc2Cl)c1	.	10µM	.	?
O=C(N/N=C/c1cc(Cl)ccc1O)c1ccccc1Br	40	3.7µM	27	?
O=C(CSc1nnc(Cc2ccsc2)o1)c1ccccc1	21.3	.	.	.
CCCC1CCC(=C(C#N)C(N)=O)CC1 (stereo not given)	.	.	.	.
COc1ccc(N(C(=O)Cn2nnc3ccccc32)C(C(=O)NCc2ccco2)c2ccncc2)cc1 (stereo not given)	.	.	.	.
COc1ccccc1C(=O)c1c(C)c(CCC#N)n2ccccc12	.	.	.	.
O=C(Nc1ccc(F)cc1F)NC1CCN(Cc2c(F)cccc2Cl)CC1	.	?	.	?
COc1ccccc1-n1c(SCC(=O)NC(C)(C)C)nc(O)c(Cc2ccccc2)c1=O	.	.	.	.
Nc1ccc(-c2nc3ccc(-c4nc5ccc(N)cc5[nH]4)cc3[nH]2)cc1	.	/	.	/
O=C(COC(=O)/C=C/c1ccccc1[N+](=O)[O-])NC(=O)NC1CCCC1	/	.	/	.
O=C(Nc1ccc(N2CCOCC2)cc1)c1ccc([N+](=O)[O-])o1	37	.	59	.
Cc1nc2ccc(NS(=O)(=O)c3ccc(F)c(C)c3)cc2[nH]1	.	.	.	.
Cc1ccccc1NC1c2ccccc2C(=O)N1Cc1ccco1 (stereo not given)	.	/	.	8.28µM
O=C(NC1(C(=O)NC2CCCCC2)CCCCC1)c1ccc2c(c1)OCO2	.	.	.	.
COc1cc(NC(=O)n2ncc3cc(Cl)ccc32)cc(OC)c1	43	.	60	?
CC1CCN(c2ccc(NC(=O)c3ccc(Br)o3)cc2)CC1	28	.	65	?
COc1ccc(-c2c(C)nn3c(N4CCN(Cc5ccccc5)CC4)cc(C)nc23)cc1OC	.	/	.	.
Cc1ccc(SCn2nnc3ccccc3c2=O)c(C)c1	50.6	.	117.8	.
S=C(NCCc1ccccc1)Nc1cnc2ccccc2c1	31	.	61	.
C=CCc1ccc(OC(=O)NC2CCCCC2)c(OC)c1	28	.	71	.
COc1cc(CNCCN2CCOCC2)ccc1OCc1ccccc1Cl	.	?	.	12µM
COCCCn1c(SCC(=O)NC2CCCCC2)nnc1-c1ccncc1	.	.	.	8.3µM
Cc1ccc(C(=O)N(C)Cc2ccc(N3CCOCC3)cc2)cc1S(=O)(=O)NCc1ccccc1	/	10.4µM	/	?
SMILES	Cycloheximide cs	Pf growth 48h	Shiga toxin inh	Pf growth 96h
CC(C)CN(C(=O)COC(=O)C12CC3CC(CC(Cl)(C3)C1)C2)c1c(N)n(Cc2ccccc2)c(=O)[nH]c1=O	/	4.7µM	/	?
CCN1CCCc2cc(CN(CCN3CCOCC3)C(=S)Nc3cccc(C)c3)ccc21	.	?	.	11.7µM
COc1ccc(-n2c(=O)c3c4c(sc3n(Cc3cccc(F)c3)c2=O)CN(C(C)=O)CC4)c(OC)c1	.	.	.	?
NC/C=C/C(=O)O	/	.	/	.
CC(C(=O)NCCc1ccc(F)cc1)N1CCN(Cc2ccccc2)CC1 (stereo not given)	.	?	.	5.22µM
Cc1cc(=O)n2nc(N3CCCC(C(=O)NCc4cccc(Br)c4)C3)sc2n1 (stereo not given)	.	?	.	.
Cc1cccc(C(=O)NNC(=S)NC(=O)c2cccs2)c1	.	.	.	11.7µM
COc1cccc(CNC(=O)c2ccccc2SCC(=O)N2CCCC2)c1	/	.	/	.
COc1ccc(-n2ncc3c(NCc4ccccn4)ncnc32)cc1	50	.	90	/
COc1ccc(C2c3c(oc4ccccc4c3=O)C(=O)N2c2ccccn2)cc1OC (stereo not given)	.	.	.	.
Cc1cc(C(=O)NCC(c2ccco2)N2CCCC2)c2ccccc2n1 (stereo not given)	/	?	/	10.4µM
COc1cccc(CN2CCN(C(=O)c3ccco3)CC2)c1	.	.	.	0.828µM
Cc1cc(C)cc(OCC(=O)NC2=NCCS2)c1	.	.	.	/
CC(=O)Nc1ccc(C(=O)CS(=O)(=O)c2ccc(C)cc2)cc1	.	.	.	.
COc1ccc(C(=O)NC(CCSC)C(=O)N2CCCCCC2)cc1 (stereo not given)	.	.	.	.
